Reference: PubChem BioAssay (EPA / NIEHS)
Results filed as inconclusive are left out. Activity calls are given as the source filed them. The calls were made as follows, unless noted: active = hit-call score of the fitted dose curve at least 0.9, where 1 is the maximum; inconclusive = response in the unintended direction; inactive = score below 0.9.

Legend:
[1] = read-out: Glyceraldehyde-3-phosphate dehydrogenase (Homo sapiens) (UniProt P04406); experiment: CLD_GAPDH_24hr: CellzDirect (CLD) Gene Expression Assay for Baseline Control (Glyceraldehyde 3-phosphate dehydrogenase) at 24 hours (AID 2283692)
Outline: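 GAPDH baseline-control readout: qNPA chemiluminescent mRNA signal in human primary hepatocytes harvested 24 h after daily dosing, normalised to 0.2% DMSO with positive fitting direction; cytotoxicity annotated by phase-contrast morphology.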

[2] = read-out: alkyl and aryl transferase (GSTA2), GSTA2 (gene 2939); experiment: CLD_GSTA2_24hr: CellzDirect (CLD) Gene Expression Assay for alkyl and aryl transferase (GSTA2) at 24 hours (AID 2283693)
Outline: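 GSTA2 transcript levels were quantified by quantitative nuclease protection assay in primary human hepatocytes 24 h after daily dosing with fresh solutions at multiple concentrations; 0.2% DMSO vehicle as baseline, cytotoxicity flagged morphologically.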

[3] = read-out: ABC Transporter (ABCB1), ABCB1 (gene 5243); experiment: CLD_ABCB1_48hr: CellzDirect (CLD) Gene Expression Assay for ABC Transporter (ABCB1) at 48 hours (AID 2283695)
Outline: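 ABCB1 mRNA was measured by quantitative nuclease protection assay (chemiluminescence) 48 h after dosing. Human hepatocyte cultures from two separate donors received fresh dosing solutions daily for two days, with 0.2% DMSO as vehicle. Positive-direction fit against DMSO.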

[4] = read-out: glucuronosyltransferase (UGT1A1), UGT1A1 (gene 54658); experiment: CLD_UGT1A1_24hr: CellzDirect (CLD) Gene Expression Assay for glucuronosyltransferase (UGT1A1) at 24 hours (AID 2283696)
Outline: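 UGT1A1 transcript induction was measured by quantitative nuclease protection assay (chemiluminescence) in human hepatocyte cultures 24 h after daily fresh dosing, with 0.2% DMSO as vehicle and baseline.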

[5] = read-out: Cytochrome P450 3A4 (Homo sapiens) (UniProt P08684); experiment: CLD_CYP3A4_48hr: CellzDirect (CLD) Gene Expression Assay for xenobiotic metabolism (CYP3A4) at 48 hours (AID 2283698)
Outline: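 CYP3A4 induction read by qNPA chemiluminescence after 48 h, with fresh dosing solutions on consecutive days, in cultured human hepatocytes (two donors). Vehicle 0.2% DMSO as baseline; microscopy-based cytotoxicity annotated yes/no alongside data.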

[6] = read-out: Cytochrome P450 2C19 (Homo sapiens) (UniProt P33261); experiment: CLD_CYP2C19_48hr: CellzDirect (CLD) Gene Expression Assay for xenobiotic metabolism (CYP2C19) at 48 hours (AID 2283700);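 also: fitted upward so actives raise CYP2C19 mRNA above the 0.2% DMSO vehicle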
Outline: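 CYP2C19 mRNA induction read by chemiluminescent quantitative nuclease protection assay after 48 h, with fresh compound added daily for two days to cultured human liver hepatocytes. Activity fitted upward against 0.2% DMSO vehicle.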

[7] = CLD_ACTIN_48hr: CellzDirect (CLD) Gene Expression Assay for Baseline Control (Actin) at 48 hours (AID 2283702)
Outline: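 Background-control actin mRNA read by qNPA chemiluminescence at 48 h. Human hepatocyte cultures from two donors received fresh multi-concentration chemical doses daily for two days; 0.2% DMSO served as vehicle baseline.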

[8] = read-out: xenobiotic metabolism (CYP1A2), CYP1A2 (gene 1544); experiment: CLD_CYP1A2_48hr: CellzDirect (CLD) Gene Expression Assay for xenobiotic metabolism (CYP1A2) at 48 hours (AID 2283703)
Outline: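 Cytotoxicity was flagged yes/no from morphology, while CYP1A2 transcript induction was detected by qNPA chemiluminescence after a 48-hour exposure. Human primary hepatocyte cultures from separate donors received fresh dosing solutions daily over two days, with 0.2% DMSO as vehicle and baseline.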

[9] = read-out: xenobiotic metabolism (CYP1A1), CYP1A1 (gene 1543); experiment: CLD_CYP1A1_48hr: CellzDirect (CLD) Gene Expression Assay for xenobiotic metabolism (CYP1A1) at 48 hours (AID 2283705)
Outline: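 CYP1A1 transcript measured by quantitative nuclease protection (chemiluminescent) 48 h after two daily treatments of human hepatocyte cultures, versus 0.2% DMSO. Morphology-based cytotoxicity flags accompany data; two donor preparations used.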

[10] = read-out: Glyceraldehyde-3-phosphate dehydrogenase (Homo sapiens) (UniProt P04406); experiment: CLD_GAPDH_48hr: CellzDirect (CLD) Gene Expression Assay for Baseline Control (Glyceraldehyde 3-phosphate dehydrogenase) at 48 hours (AID 2283706);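 also: active means higher GAPDH mRNA than DMSO vehicle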
Outline: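 GAPDH baseline-control readout: qNPA chemiluminescent mRNA quantitation in human liver primary cells 48 h after daily dosing on two consecutive days, vehicle 0.2% DMSO; gain of signal fitted against DMSO, cytotoxicity flagged by phase-contrast morphology.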

[11] = read-out: organic anion transporter (SLCO1B1), SLCO1B1 (gene 10599); experiment: CLD_SLCO1B1_48hr: CellzDirect (CLD) Gene Expression Assay for organic anion transporter (SLCO1B1) at 48 hours (AID 2283707)
Outline: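 SLCO1B1 transcript quantified by qNPA with chemiluminescent readout after 48 h of once-daily chemical exposure. Cultured human primary hepatocytes came from two donors, with 0.2% DMSO vehicle; positive-direction fitting against DMSO, cytotoxicity flagged by morphology.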

[12] = read-out: alkyl and aryl transferase (GSTA2), GSTA2 (gene 2939); experiment: CLD_GSTA2_48hr: CellzDirect (CLD) Gene Expression Assay for alkyl and aryl transferase (GSTA2) at 48 hours (AID 2283708);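 also: active means mRNA induction above DMSO vehicle baseline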
Outline: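 GSTA2 mRNA quantified by qNPA chemiluminescence in human primary hepatocyte lysates after 48 h of daily fresh chemical dosing. Increases fitted against 0.2% DMSO vehicle baseline; cytotoxicity from morphology annotated yes/no.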

[13] = read-out: sulfotransferase (SULT2A), SULT2A1 (gene 6822); experiment: CLD_SULT2A_48hr: CellzDirect (CLD) Gene Expression Assay for sulfotransferase (SULT2A) at 48 hours (AID 2283710);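 also: hits raise SULT2A1 transcript above the 0.2% DMSO vehicle baseline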
Outline: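 SULT2A1 transcript measured by qNPA chemiluminescence in human primary hepatocyte cultures after 48 h, with fresh dosing solutions on two consecutive days; gain-of-signal fitting against 0.2% DMSO vehicle; cytotoxicity annotated from phase-contrast morphology.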

[14] = read-out: ABC Transporter (ABCB11), ABCB11 (gene 8647); experiment: CLD_ABCB11_48hr: CellzDirect (CLD) Gene Expression Assay for ABC Transporter (ABCB11) at 48 hours (AID 2283697)
Outline: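 Induction of ABCB11 mRNA relative to 0.2% DMSO, measured at 48 h by qNPA chemiluminescence. Cultured human hepatocytes (two donors) received fresh dosing solutions at several concentrations on two consecutive days.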

[15] = read-out: Cytochrome P450 2C9 (Homo sapiens) (UniProt P11712); experiment: CLD_CYP2C9_48hr: CellzDirect (CLD) Gene Expression Assay for xenobiotic metabolism (CYP2C9) at 48 hours (AID 2283701; active = hit-call score of the fitted dose curve at least 0.9, where 1 is the maximum; inactive = score below 0.9)
Outline: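 mRNA level measured by quantitative nuclease protection (S1 digestion, chemiluminescent detection) in lysates of human primary hepatocytes exposed 48 h with daily re-dosing. Induction fitted positively versus 0.2% DMSO; morphology-based cytotoxicity flagged yes/no.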

[16] = read-out: Cytochrome P450 2B6 (Homo sapiens) (UniProt P20813); experiment: CLD_CYP2B6_48hr: CellzDirect (CLD) Gene Expression Assay for xenobiotic metabolism (CYP2B6) at 48 hours (AID 2283699);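 also: actives raise transcript level above DMSO so potency reflects induction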
Outline: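 CYP2B6 transcript induction, read by quantitative nuclease protection (S1 digestion, chemiluminescent detection) 48 h after dosing, is fitted upward against 0.2% DMSO. Cultured human liver primary cells, two donor preparations, received fresh chemical daily over multiple concentrations.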

[17] = read-out: Broad substrate specificity ATP-binding cassette transporter ABCG2 (Homo sapiens) (UniProt Q9UNQ0); experiment: CLD_ABCG2_48hr: CellzDirect (CLD) Gene Expression Assay for ABC Transporter (ABCG2) at 48 hours (AID 2283704);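 as to AC50: potency for induction of ABCG2 mRNA above the DMSO baseline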
Outline: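 ABCG2 transcript measured at 48 h by quantitative nuclease protection (chemiluminescent) and fitted for increase relative to 0.2% DMSO. Hepatocyte cultures from separate donors got fresh compound daily over two days; morphology annotated cytotoxicity.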

[18] = read-out: glucuronosyltransferase (UGT1A1), UGT1A1 (gene 54658); experiment: CLD_UGT1A1_48hr: CellzDirect (CLD) Gene Expression Assay for glucuronosyltransferase (UGT1A1) at 48 hours (AID 2283709);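 also: actives increase expression relative to DMSO so potency refers to induction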
Outline: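 Quantitative nuclease protection assay (chemiluminescent) for UGT1A1 mRNA at 48 h in human hepatocyte cultures from two donors, redosed daily with fresh solutions. Induction fitted relative to 0.2% DMSO; phase-contrast morphology annotated cytotoxicity.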

[19] = read-out: sulfotransferase (SULT2A), SULT2A1 (gene 6822); experiment: CLD_SULT2A_24hr: CellzDirect (CLD) Gene Expression Assay for sulfotransferase (SULT2A) at 24 hours (AID 2283694)
Outline: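 mRNA is measured by qNPA: probe hybridisation, S1 nuclease digestion, chemiluminescence, in lysates from human primary hepatocytes harvested 24 h after daily dosing. Vehicle was 0.2% DMSO. Phase-contrast microscopy flagged cytotoxicity (yes/no).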

Measured: AC50

Glyceraldehyde-3-phosphate dehydrogenase (Homo sapiens), sequence (P04406 whole entry, looked up): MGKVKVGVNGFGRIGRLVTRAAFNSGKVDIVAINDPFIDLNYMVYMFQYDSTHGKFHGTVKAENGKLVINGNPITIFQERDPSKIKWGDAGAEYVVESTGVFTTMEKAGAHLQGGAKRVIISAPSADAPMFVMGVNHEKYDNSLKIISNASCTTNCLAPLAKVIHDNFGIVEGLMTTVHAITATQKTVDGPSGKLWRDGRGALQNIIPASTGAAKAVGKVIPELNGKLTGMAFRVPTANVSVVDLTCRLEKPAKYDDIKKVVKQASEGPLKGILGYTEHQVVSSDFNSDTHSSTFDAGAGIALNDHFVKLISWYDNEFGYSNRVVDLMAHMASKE
Cytochrome P450 2C19 (Homo sapiens), sequence (P33261 whole entry, looked up): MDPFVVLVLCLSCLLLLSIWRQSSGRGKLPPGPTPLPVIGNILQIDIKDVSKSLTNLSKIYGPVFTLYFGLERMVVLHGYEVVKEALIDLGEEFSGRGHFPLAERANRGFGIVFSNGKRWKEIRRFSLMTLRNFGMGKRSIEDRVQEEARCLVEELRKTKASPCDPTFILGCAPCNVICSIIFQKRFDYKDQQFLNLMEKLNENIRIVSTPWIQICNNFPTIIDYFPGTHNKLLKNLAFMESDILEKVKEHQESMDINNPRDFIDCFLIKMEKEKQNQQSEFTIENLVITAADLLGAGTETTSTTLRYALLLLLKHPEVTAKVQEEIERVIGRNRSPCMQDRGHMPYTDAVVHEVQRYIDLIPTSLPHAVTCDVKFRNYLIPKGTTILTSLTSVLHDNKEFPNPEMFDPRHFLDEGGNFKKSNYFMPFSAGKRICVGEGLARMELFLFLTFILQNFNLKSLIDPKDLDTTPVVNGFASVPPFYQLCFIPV
Broad substrate specificity ATP-binding cassette transporter ABCG2 (Homo sapiens), sequence (Q9UNQ0 whole entry, looked up): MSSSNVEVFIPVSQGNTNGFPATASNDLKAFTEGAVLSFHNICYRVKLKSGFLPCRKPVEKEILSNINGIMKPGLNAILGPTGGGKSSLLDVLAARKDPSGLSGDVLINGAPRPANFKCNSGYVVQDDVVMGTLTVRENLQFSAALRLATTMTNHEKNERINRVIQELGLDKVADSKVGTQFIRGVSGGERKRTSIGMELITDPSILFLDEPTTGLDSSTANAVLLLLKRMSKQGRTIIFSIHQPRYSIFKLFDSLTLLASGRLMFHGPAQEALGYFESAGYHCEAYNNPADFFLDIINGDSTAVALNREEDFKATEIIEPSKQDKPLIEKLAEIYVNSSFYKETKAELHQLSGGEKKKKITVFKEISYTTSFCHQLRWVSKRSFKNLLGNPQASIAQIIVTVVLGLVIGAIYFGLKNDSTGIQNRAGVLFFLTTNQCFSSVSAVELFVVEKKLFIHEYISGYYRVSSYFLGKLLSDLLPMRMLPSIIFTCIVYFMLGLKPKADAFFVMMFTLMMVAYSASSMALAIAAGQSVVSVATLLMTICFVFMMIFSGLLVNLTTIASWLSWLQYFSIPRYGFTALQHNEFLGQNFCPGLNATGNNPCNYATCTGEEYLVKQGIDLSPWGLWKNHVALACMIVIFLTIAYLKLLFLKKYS
Cytochrome P450 3A4 (Homo sapiens), sequence (P08684 whole entry, looked up): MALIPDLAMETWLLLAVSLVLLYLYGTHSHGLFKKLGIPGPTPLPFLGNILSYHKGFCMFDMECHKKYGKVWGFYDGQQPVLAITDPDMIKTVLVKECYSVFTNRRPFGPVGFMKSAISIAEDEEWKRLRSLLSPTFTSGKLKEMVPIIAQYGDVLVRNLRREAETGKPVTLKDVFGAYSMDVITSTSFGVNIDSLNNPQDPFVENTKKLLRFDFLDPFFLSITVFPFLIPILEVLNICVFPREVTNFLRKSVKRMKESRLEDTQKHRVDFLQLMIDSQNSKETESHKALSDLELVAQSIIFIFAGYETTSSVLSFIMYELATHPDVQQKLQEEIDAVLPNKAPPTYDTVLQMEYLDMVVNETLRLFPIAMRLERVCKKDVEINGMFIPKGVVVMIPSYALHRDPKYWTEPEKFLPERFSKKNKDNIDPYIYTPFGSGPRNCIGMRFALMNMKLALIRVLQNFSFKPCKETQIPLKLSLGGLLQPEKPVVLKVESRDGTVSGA

CC(C)N1C(=O)c2ccccc2NS1(=O)=O
not listed: [14] | [15] | [16] | [17] | [18] | [19]
inactive: all other assays above

O=P(O)(O)CCCl
inactive: [1] | [2] | [4] | [14] | [7] | [8] | [9] | [11] | [13]

Cc1cnc(C2=NC(C)(C(C)C)C(=O)N2)c(C(=O)O)c1 (configuration not stated)
inactive: [1] | [2] | [4] | [15] | [7] | [8] | [9] | [10] | [13]

CC(C)Nc1nc(Cl)nc(NC(C)C)n1
inactive: [1] | [3] | [9] | [12] | [13]
active: [4] 4.11 µM | [5] 3.54 µM | [16] 3.11 µM | [8] 2.76 µM

N#Cc1c(Cl)cccc1Cl
active: [5] 4.83 µM | [16] 1.44 µM
not listed: [3] | [8] | [10] | [11] | [14] | [19]
inactive: all other assays above

Nc1cnn(-c2ccccc2)c(=O)c1Cl
inactive: [1] | [4] | [5] | [6] | [17] | [9] | [10] | [11] | [12] | [13]
active: [8] 4.24 µM

CCOc1nc(C(Cl)(Cl)Cl)ns1
inactive: [1] | [2] | [4] | [14] | [5] | [15] | [7] | [10] | [18]
active: [8] 5.52 µM | [9] 3.97 µM

CCOc1nc(F)cc2nc(S(=O)(=O)Nc3c(Cl)cccc3Cl)nn12
inactive: [1] | [3] | [4] | [6] | [15] | [8] | [9] | [13]
active: [5] 3.13 µM | [16] 7.88 µM

C=C(C)CN(CC)c1c([N+](=O)[O-])cc(C(F)(F)F)cc1[N+](=O)[O-]
active: [5] 3.97 µM
not listed: [4] | [15] | [16] | [19]
inactive: all other assays above

COc1ccc(-c2ccccc2)cc1NNC(=O)OC(C)C
active: [8] 0.127 µM
not listed: [10] | [15] | [16] | [18] | [19]
inactive: all other assays above

CS(=O)(=O)c1cc(C(F)(F)F)ccc1C(=O)c1cnoc1C1CC1
active: [5] 29.1 µM | [16] 9.48 µM | [8] 20 µM
not listed: [6] | [7] | [14] | [15] | [19]
inactive: all other assays above

O=c1n(Cl)c(=O)n(Cl)c(=O)n1Cl
not listed: [5] | [7] | [10] | [16] | [18] | [19]
inactive: all other assays above

CCOP(=O)(OCC)Oc1nc(Cl)c(Cl)cc1Cl
active: [16] 3.97 µM | [8] 4.58 µM
not listed: [3] | [6] | [7] | [9] | [11] | [17] | [19]
inactive: all other assays above

CC(C)=CC1C(C(=O)OCc2coc(Cc3ccccc3)c2)C1(C)C (configuration not stated)
not listed: [3] | [5] | [7] | [9] | [14] | [15] | [16] | [18]
inactive: all other assays above

Cc1ccc(N=CN(C)C=Nc2ccc(C)cc2C)c(C)c1
active: [8] 0.673 µM | [17] 17.4 µM | [9] 5.87 µM
inactive: [1] | [3] | [10] | [12]

Nc1c(Cl)c(F)nc(OCC(=O)O)c1Cl
active: [5] 0.0004 µM
not listed: [2] | [6] | [10] | [12] | [16] | [18] | [19]
inactive: all other assays above

CCCN(CC)CC1COC2(CCC(C(C)(C)C)CC2)O1 (configuration not stated)
active: [5] 2.82 µM | [8] 0.199 µM | [9] 3.97 µM | [13] 0.0474 µM
not listed: [7] | [11] | [14] | [16] | [19]
inactive: all other assays above
